Inhibition data for 65 molecules are collected here from PubChem BioAssay AID651699 (Sanford-Burnham Center for Chemical Genomics, 2012).

As a reminder, the inhibition is the relative decrease from the control value, in per cent.

Out of some 360,000 compounds screened, about 2,100 (0.58%) were called active. Shown is part of a subset that was picked to be rich in actives. Unmarked numbers belong to inactive results. Rule as the data show it: active = inhibition above about 36%; inactive = the rest.

The target of the test is NEDD8-conjugating enzyme Ubc12 (Homo sapiens) + NEDD8-activating enzyme E1 regulatory subunit (Homo sapiens) (UniProt P61081+Q13564). The test is described as follows: NEDD8 transfer onto cullin, blockade – biochemical, TR-FRET, uHTS, NAE and Ubc12, primary screen (AID 651699). Particulars: TR-FRET cullin neddylation, at 25 µM, active compounds read high. Background: TR-FRET usually uses a lanthanide donor and a delayed reading to cut background.
NEDD8-conjugating enzyme Ubc12 (Homo sapiens) + NEDD8-activating enzyme E1 regulatory subunit (Homo sapiens), sequence (P61081 whole entry, looked up): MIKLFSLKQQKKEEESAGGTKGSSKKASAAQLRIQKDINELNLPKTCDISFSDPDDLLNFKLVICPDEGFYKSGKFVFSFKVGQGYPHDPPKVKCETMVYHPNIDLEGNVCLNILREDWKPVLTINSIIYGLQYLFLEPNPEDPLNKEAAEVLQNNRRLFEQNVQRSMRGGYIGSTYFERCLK
NEDD8-conjugating enzyme Ubc12 (Homo sapiens) + NEDD8-activating enzyme E1 regulatory subunit (Homo sapiens), sequence (Q13564 whole entry, looked up): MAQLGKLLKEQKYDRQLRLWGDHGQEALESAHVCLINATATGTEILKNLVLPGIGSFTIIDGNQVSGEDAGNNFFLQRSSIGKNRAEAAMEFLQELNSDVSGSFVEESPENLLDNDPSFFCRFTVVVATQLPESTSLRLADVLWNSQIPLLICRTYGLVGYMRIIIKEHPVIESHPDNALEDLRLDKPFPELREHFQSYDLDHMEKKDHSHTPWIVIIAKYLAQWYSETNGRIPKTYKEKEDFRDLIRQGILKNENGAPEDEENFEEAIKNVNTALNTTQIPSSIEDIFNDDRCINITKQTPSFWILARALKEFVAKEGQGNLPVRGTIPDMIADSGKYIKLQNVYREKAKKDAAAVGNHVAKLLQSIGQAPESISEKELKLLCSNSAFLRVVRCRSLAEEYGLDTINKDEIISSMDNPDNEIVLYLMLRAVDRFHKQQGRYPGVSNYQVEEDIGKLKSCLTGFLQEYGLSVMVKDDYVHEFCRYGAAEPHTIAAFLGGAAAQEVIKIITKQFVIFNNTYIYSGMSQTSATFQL
With `CC(C)CN(C(=O)COC(=O)c1ccc2ccccc2c1)c1c(N)n(Cc2ccccc2)c(=O)[nH]c1=O`, the inhibition was 3.53%.

In the case of `COc1ccc(/C=C/C(=O)OCC(=O)N2CCN(S(=O)(=O)c3ccc(C)cc3C)CC2)cc1OC`, the inhibition is 24.4%.

`Cc1cc(NC(=O)c2ccccc2C)no1`: the inhibition was -11.1%.

On to `CCC(CC)C(=O)N1CC(=O)Nc2ccc(Br)cc2C1c1ccccc1` (stereo not given), for which the inhibition is -1.94%.

In the case of `Cc1cccc2cc3c(N)c(C(=O)N4CCCc5ccccc54)sc3nc12`, the inhibition is -5.05%.

For the molecule `COc1ccc2oc(C(=O)NCC(Cc3ccccc3)N(C)C)c(C)c2c1` (stereo not given), the inhibition was 43.3% (active).

In the case of `Cc1cnc(CN(C)C(=O)C2CCC(=O)N(CCc3cccc(F)c3)C2)[nH]1` (stereo not given), the inhibition is -3.06%.

On to `Cc1cccn2c(=O)c3cc(C(=O)NCCN4CCOCC4)c(=N)n(Cc4cccnc4)c3nc12`, for which the inhibition is 68.3% (active).

As for `CCN1CCCC1CNC(=O)Cn1cnc2ccc(S(=O)(=O)N3CCC(C)CC3)cc2c1=O` (stereo not given), the inhibition is -2.38%.

Regarding `CN(CC(=O)Nc1cccc2c1CCCC2)S(=O)(=O)c1ccc(Cl)cc1`, the inhibition was 7.5%.

On to `COC(=O)c1sc(-c2ccc(C(C)(C)C)cc2)cc1NC(=O)/C=C/C(=O)O`, for which the inhibition was -17%.

With `Oc1ccccc1CNc1ncc(Br)cc1Br`, the inhibition is -3.76%.

`Cc1noc(C)c1COc1ccc2ccc(=O)oc2c1`: the inhibition was 42.9% (active).

With `CC(C)OC(=O)c1ccc(COc2ccc3ccc(=O)oc3c2)o1`, the inhibition is 32.9%.

Consider `CC(C)(C)c1cc2cccnc2n1Cc1ccccc1`, for which the inhibition is 24.2%.

As for `COc1cccc(Cn2cc(/C=N/NC(=O)c3cc(O)cc(O)c3)c3ccccc32)c1`, the inhibition is 57.8% (active).

Regarding `Cc1ccc2[nH]c3c(=O)n(CC(=O)NCCc4ccc(Cl)cc4)ncc3c2c1`, the inhibition is -2.38%.

For the molecule `O=C(c1ccc(Cl)cc1)N1N=C(c2ccccn2)CC1(O)C(F)(F)F` (stereo not given), the inhibition is 46% (active).

For the molecule `C[N+](C)(C)CCNC(=O)c1cc[n+](Cc2ccccc2)c(/C=N/O)c1`, the inhibition was -22.5%.

With `Cc1ccc(NC(=O)CC2C(=O)N(Cc3ccccc3)C(=S)N2NC(=O)c2cccc(F)c2)c(C)c1` (stereo not given), the inhibition is 2.05%.

Turning to `O=C(Nc1ccc(Cl)cc1)C1Cc2c(-c3ccc4c(c3)OCO4)ccnc2O1` (stereo not given), the inhibition is 25.3%.

`COc1cccc(OC)c1C(=O)Nc1ccc(Cc2ccncc2)cc1`: the inhibition is 7.29%.

For `COC(=O)Cn1c(=NC(=O)CSCC(=O)Nc2cc(C)on2)sc2ccccc21`, the inhibition is 6.58%.

With `O=C(Nc1cc(F)ccc1F)c1ccc2c(=O)n3c(nc2c1)CCC3`, the inhibition is 8.53%.

Consider `CCOc1ccc(NS(=O)(=O)c2ccc(C)c(C(N)=O)c2)cc1`, for which the inhibition is -4.92%.

Take `O=C(CNC(=O)c1cccnc1)N/N=C/c1cc(Br)c(O)c(Br)c1`: the inhibition is 5.12%.

Turning to `Cc1ccc(CSCC(=O)N(C)CC(=O)Nc2ccc(C)cc2)cc1`, the inhibition was 5.66%.

Consider `COC(=O)C1=CN(Cc2ccc(OC)cc2)C=C(C(=O)OC)C1c1ccc(O)c(OC)c1`, for which the inhibition was 40.7% (active).

Turning to `COc1ccc(OC)c(/C=N/NC(=O)c2ccc[n+](CC(=O)c3ccccc3)c2)c1`, the inhibition was -1.66%.

For the molecule `Cc1cccc(OCC(=O)NCCNC(=O)c2cccnc2)c1`, the inhibition was 2.8%.

As for `Cc1ccc(C(CNC(=O)Nc2cccc(C)c2)N2CCN(C)CC2)cc1` (stereo not given), the inhibition is -3.56%.

In the case of `CC(=O)c1c(Nc2ccccc2)sc(C(=O)c2ccccc2)c1C`, the inhibition is 5.82%.

Take `Cc1ccc(-n2ncc3c(Nc4cccc(C(=O)O)c4)ncnc32)cc1`: the inhibition was 38.5% (active).

`CC(=O)N1c2ccc(S(=O)(=O)N(C)CC(=O)N(C)Cc3ccccc3)cc2CC1C` (stereo not given): the inhibition was 1.96%.

Regarding `O=Cc1c(Nc2ccccc2Cl)nc2ccccn2c1=O`, the inhibition was -6.5%.

Consider `O=C(CN1CCN(C(=O)C2CCCO2)CC1)Nc1c(Cl)cccc1Cl` (stereo not given), for which the inhibition is 10.6%.

Take `Cc1ccc(/C=C2\CCn3c2nc2cc(C(=O)O)ccc2c3=O)c(C)c1`: the inhibition is 31.9%.

For the molecule `COc1ccc(N2CCN(C(c3cc4ccc(C)cc4[nH]c3=O)c3nnnn3C3CCCC3)CC2)cc1` (stereo not given), the inhibition is 8.39%.

As for `O=C1OC(Cc2ccccc2)C(c2ccccc2)C1=O` (stereo not given), the inhibition is -10.9%.

In the case of `COc1cc(/C(=C/c2ccccc2)c2ccccc2)c2c(c1)oc1ccccc12`, the inhibition is 49.4% (active).

Consider `COC(=O)c1ccc2c(c1)S(=O)(=O)NC(=NCCCN1CCOCC1)S2`, for which the inhibition was -10.1%.

Consider `O=C(NNC1=NCCC1)c1cccc(S(=O)(=O)N2CCCCC2)c1`, for which the inhibition is 3.17%.

For the molecule `CCN(CC(=O)Nc1c(F)cccc1F)C(=O)c1cnc(C)cn1`, the inhibition is -6.81%.

On to `CC(OC(=O)c1cc2ccccc2o1)C(=O)Nc1ccc(N2CCOCC2)cc1` (stereo not given), for which the inhibition was 2.93%.

For `CCOCCCNC(=O)C(NC(=O)CNC(=O)c1ccccc1)c1ccc(OC)cc1` (stereo not given), the inhibition is 0.37%.

`CCOC(=O)c1cnc2nc(SCc3ccccc3Cl)[nH]n2c1=O`: the inhibition is 36.4% (active).

`CC1CCCC(NC(=O)CN2CCN(Cc3ccc(Cl)cc3)C2=O)C1C` (stereo not given): the inhibition was 5.5%.

Turning to `Cc1ccc(S(=O)(=O)N(Cc2cc3ccccc3[nH]c2=O)CC2CCCO2)cc1` (stereo not given), the inhibition is 11.6%.

Regarding `O=C(CCN1C(=O)C2C3CCC(C3)C2C1=O)Nc1ccc(Cl)cc1Cl` (stereo not given), the inhibition is 5.46%.

As for `CN(C)c1ccc(/C=N/Nc2cc(N3CCOCC3)nc(N3CCOCC3)n2)cc1`, the inhibition is 53.4% (active).

For `CCCCCCC(=O)Nc1nc(C)c(-c2csc(Nc3cccc(OC)c3)n2)s1`, the inhibition is -13.8%.

As for `Cc1ccc2occ(/C=N/NC(=O)c3ccccc3C)c(=O)c2c1`, the inhibition is 42.8% (active).

On to `COC(=O)C1=CN(c2ccc(F)c(F)c2)C=C(C(=O)OC)C1c1ccc([N+](=O)[O-])cc1`, for which the inhibition is -12.5%.

On to `O=C(CN1CCN(C2CCS(=O)(=O)C2)CC1)N1N=C(c2ccc(Cl)cc2)CC1c1ccco1` (stereo not given), for which the inhibition is 3.58%.

With `CC(=O)Nc1cc(-c2ccc(N3CCN(C)CC3)cc2)cn2c(-c3cccc(C(=O)N(C)C)c3)cnc12`, the inhibition is 0.78%.

Consider `CNC(=O)c1csc(Cc2c(Cl)sc3ccc(Cl)cc23)n1`, for which the inhibition was -6.49%.

Take `CCCC(=O)N1CCC1(C)C(=O)NS(=O)(=O)c1ccc(Cl)cc1` (stereo not given): the inhibition was 5.26%.

On to `Cc1cc(C(=O)OCC(=O)Nc2nnc(C(C)C)s2)c2ccccc2n1`, for which the inhibition was -11.2%.

As for `CCCn1c(=O)c(-c2ccccc2)c(O)c2ccccc21`, the inhibition is 44.3% (active).

On to `CCC(C)(C)n1nnnc1C(c1cccs1)N1CCN(c2nc3ccccc3s2)CC1` (stereo not given), for which the inhibition was 5%.

As for `Cc1ccc(NN=Nc2nc3c([nH]2)c(=O)n(C)c(=O)n3C)cc1`, the inhibition is 1.85%.

For `C=CCOC(=O)C1=C(C)N=C2SCCC(=O)N2C1/C=C/c1ccccc1OC` (stereo not given), the inhibition was -7.53%.

For the molecule `CC1=CC2=NC(=O)/C(=C/c3coc4ccccc4c3=O)C(=N)N2O1`, the inhibition is -38.8%.

As for `CS(=O)(=O)Nc1cccc(C2=NN(C(=O)c3cccc(F)c3)C(c3cccs3)C2)c1` (stereo not given), the inhibition is -5.27%.

With `O=C(Nc1cc(-c2nn(CC(=O)N3CCCCC3)c(=O)c3ccccc23)ccc1N1CCOCC1)c1ccc(Cl)cc1`, the inhibition is 20.1%.
